Max response data for 61 compounds are collected here from PubChem BioAssay AID2314 (National Center for Advancing Translational Sciences (NCATS), 2010).

The campaign covered roughly 300,000 compounds. About 37,000 (12%) were called active. This is one part of a sample in which actives are shown more often than they occur. Rule as the data show it: active = max response mostly above about 13% (no sharp cut-off); inactive = mostly below about 14%.

The nature of the assay: Cycloheximide Counterscreen for Small Molecule Inhibitors of Shiga Toxin. Also: read at 38.3 µM for the half of the compounds with a filed dose; 0% is about no effect. Particulars: cell reporter, cycloheximide protein synthesis inhibition counterscreen; hits give high values. (In general: A counterscreen serves to expose hits that act by an unwanted route or on another target.)
As to `CCOC(=O)N1CCC(N2Cc3cccc(C(=O)Nc4c(C)cccc4CC)c3C2=O)CC1`, the max response is -3.86% (inactive).

On to `CCCCC(=O)N/N=C(\C)CC(=O)Nc1cc(Cl)ccc1OC`, for which the max response is -1.06% (inactive).

With `COC1=C/C(=C/c2c(N)n3nc(CC(=O)N4CCOCC4)sc3nc2=O)C=CC1=O`, the max response is 21.2% (inactive).

Take `COc1ccc(/C=C2\CCCC3C2=NN(C(=O)c2scnc2C)C3c2ccc(OC)cc2)cc1` (stereo unspecified): the max response is 11.8% (inactive).

Turning to `CCCCNc1ccc(C(=O)Nc2cccc(C)n2)cc1[N+](=O)[O-]`, the max response was 12.7% (active).

Consider `COC(=O)c1c(NC(=O)C2CC(C)=C(C)CC2C(=O)O)sc2c1CCCCC2` (stereo unspecified), for which the max response was -1.42% (inactive).

For `O=S(=O)(c1ccc(Cl)s1)N1CCC2(CC1)OCCO2`, the max response is 2.18% (inactive).

With `O=C(NC(=O)c1ccccc1)Nc1ccccc1O`, the max response is 38.7% (active).

In the case of `CCS(=O)(=O)N1Cc2ccccc2CC1C(=O)Nc1nc2ccc(F)cc2s1` (stereo unspecified), the max response is 77.8% (active).

On to `O=C(Cc1c(Cl)cccc1Cl)NC1CC1`, for which the max response is -4.84% (inactive).

With `O=S(=O)(Nc1ccc(Oc2ncccn2)c(Cl)c1)c1ccc(F)cc1`, the max response is 5.26% (inactive).

Regarding `C=CCNC(=O)/C=C/c1ccc(C(C)C)cc1`, the max response is 57.7% (active).

With `NS(=O)(=O)c1ccc(CCNC(=O)Nc2ccc(Cl)cc2)cc1`, the max response is 11% (inactive).

Take `Cc1cc(C)cc(C(=O)N(CCc2ccccc2)C2=CC3CCC(C2)N3C)c1` (stereo unspecified): the max response was 3.92% (inactive).

With `CCC1CCCCN1C(=S)Nc1ccc(S(=O)(=O)Nc2ncccn2)cc1` (stereo unspecified), the max response is -2.13% (inactive).

`COC(=O)c1ccccc1NC(=O)C1(S(=O)(=O)c2ccc(Cl)cc2)CC1`: the max response is -5.97% (inactive).

Turning to `CC1CN(C(=O)CCC(=O)NCc2cccnc2)c2ccccc2O1` (stereo unspecified), the max response was 0.76% (inactive).

As to `CC(=O)Nc1ccc(C(=O)Nc2nc(-c3cc(C)n(Cc4ccccc4)c3C)cs2)cc1`, the max response was -2.65% (inactive).

As for `CCOC(=O)C1=C(c2ccccc2)NC(=S)NC1c1ccc(Cl)cc1` (stereo unspecified), the max response is 1.29% (inactive).

Take `CC1CCN(C(=O)c2ccc(S(=O)(=O)Cc3cc(F)ccc3F)c([N+](=O)[O-])c2)CC1`: the max response was 0.662% (inactive).

With `O=C1/C(=C/c2ccc(F)cc2)SC(=S)N1CCCC(=O)N1CCCCC1CCO` (stereo unspecified), the max response is 0.37% (inactive).

As for `CC1CCCN(CCCNC(=O)CN2C(=O)COc3ccc(S(=O)(=O)N4CCOCC4)cc32)C1` (stereo unspecified), the max response is -6.25% (inactive).

Consider `CN(C)CCCNC(=O)/C=C/c1ccc(OCc2c(F)cccc2Cl)cc1`, for which the max response is -2.24% (inactive).

For the compound `CCCc1cc(=S)n2c([nH]c3ccccc32)c1C#N`, the max response is 9.34% (inactive).

For `Cc1nc(-c2nnc(SCC(=O)Nc3cc(C(F)(F)F)cc(C(F)(F)F)c3)n2C)cs1`, the max response is -0.852% (inactive).

Regarding `CCCCCc1ccc(-c2cn(Cc3ccc4ccccc4c3)nn2)cc1`, the max response was -2.64% (inactive).

Consider `CSCCC(NS(=O)(=O)c1ccc(C)cc1)C(=O)N1CCCC1` (stereo unspecified), for which the max response is -0.967% (inactive).

With `CC1(C)CC2CC(C)(CN2c2ncnc3ccc(Br)cc23)C1` (stereo unspecified), the max response is -0.269% (inactive).

For the compound `O=C(Nc1cccnc1Cl)c1cc(-c2ccccc2O)on1`, the max response is 17% (inactive).

For `Cc1cccc(-c2nc(CS(=O)CC(=O)NC(C)CCc3ccccc3)c(C)o2)c1` (stereo unspecified), the max response is -0.794% (inactive).

As to `O=S(=O)(Nc1cccc(Oc2ccc(Cl)cc2)n1)c1ccc(F)cc1`, the max response was -1.16% (inactive).

Turning to `Cc1ccc(C(=O)CSc2nc3ccccc3c(=O)n2N)o1`, the max response is 34.6% (active).

As for `O=C(CCN1CCCO1)N1CCCC(N2CCN(c3cccc(C(F)(F)F)c3)CC2)C1` (stereo unspecified), the max response is 7.08% (inactive).

In the case of `COc1ccccc1C1/C(=C(/O)c2ccc(C)cc2)C(=O)C(=O)N1Cc1ccco1` (stereo unspecified), the max response is 3.34% (inactive).

Regarding `O=C(Cc1ccc(F)cc1)NC1CCCC1`, the max response was 5.3% (inactive).

Take `C=C(C)COc1ccc(-c2ncncc2-c2ccc(OC)cc2)c(O)c1`: the max response is 13.2% (inactive).

For the compound `Cc1ccc(NC(=O)C(=O)NCc2ccco2)c(C)c1`, the max response was 41.1% (active).

For the compound `N#Cc1c(-c2ccccc2)nc(SCc2ccc([N+](=O)[O-])cc2)[nH]c1=O`, the max response was -1.84% (inactive).

As to `Cc1c(Cl)cccc1NC(=O)NCc1ccc(C)n1C`, the max response was -4% (inactive).

On to `COc1ccc(CCN2C(=O)C(C)=C(C)C2=O)cc1OC`, for which the max response was 1.83% (inactive).

For `Cc1cc(C)nc(-n2nc(C)cc2NC(=O)c2ccc(F)cc2F)n1`, the max response is -3.69% (inactive).

For `O=C(Nc1ccccc1)OCc1cn(-c2ccc(Cl)cc2)nn1`, the max response is -3.74% (inactive).

On to `O=C(CC(NC(=O)c1ccccc1)c1ccccc1)Nc1ccc(F)c(F)c1` (stereo unspecified), for which the max response was 1.73% (inactive).

Regarding `COc1ccc(C(=O)Nc2ccc(NC(=O)C(C)C)nc2)cc1`, the max response is 2.34% (inactive).

`O=C1NC(=Nc2ccc(Cl)cc2)SC1Cc1cccc(Cl)c1Cl` (stereo unspecified): the max response is -3.08% (inactive).

`Cc1ccc(OCC(=O)Nc2ccc3oc(=O)ccc3c2)cc1C`: the max response is -4.02% (inactive).

For `CCn1c(=O)c([N+](=O)[O-])c(NCc2ccc3c(c2)OCO3)c2ccccc21`, the max response was -2.03% (inactive).

For `COc1ccccc1CNS(=O)(=O)CC12CCC(CC1=O)C2(C)C` (stereo unspecified), the max response is -1.52% (inactive).

With `CCc1c(C)c2ccc(OC3CCCCC3=O)cc2oc1=O` (stereo unspecified), the max response was 16.5% (active).

In the case of `Cc1cc(C(=O)NNC(=S)Nc2ccccc2C)cs1`, the max response was 34.5% (active).

For `COC(=O)c1ccc(-n2cnc3ccccc32)nc1`, the max response is 24.9% (active).

As to `COc1ccc(/C=C(/NC(=O)c2ccccc2)C(=O)Nc2cccc(C(=O)O)c2)cc1`, the max response is -3.46% (inactive).

With `CCCCCNC(=O)Cc1ccc(OC)cc1`, the max response is -1.71% (inactive).

Turning to `CCOC(=O)C1=C(CN2CCc3ccccc32)NC(=O)NC1c1ccc(Cl)cc1` (stereo unspecified), the max response was 15.3% (inactive).

Consider `CCCc1nnc(SCC(=O)N2C(C)CCCC2C)n1CC` (stereo unspecified), for which the max response was 7.27% (inactive).

Take `COc1ccc(C)cc1NC(=O)NCc1ccccn1`: the max response was -3.22% (inactive).

Consider `COc1ccccc1Nc1cc(C(=O)NCCCN(C)C2CCCCC2)c2ccccc2n1`, for which the max response is -15.5% (inactive).

As for `COc1ccc(C(=O)C2CN(C)CC2C(=O)c2ccc(OC)cc2)cc1` (stereo unspecified), the max response is 19% (active).

Turning to `COc1ccc(CNC(=O)C2CC(c3ccc(C(F)(F)F)cc3)=NO2)cc1` (stereo unspecified), the max response is -0.982% (inactive).

`Cc1cc(C)cc(NS(=O)(=O)c2ccc(F)cc2)c1`: the max response was -2.02% (inactive).

For `CCC(C(=O)OCC(=O)Nc1ccc(C(=O)Nc2ccc(OC)cc2)cc1)c1ccccc1` (stereo unspecified), the max response was 11.5% (inactive).
